Screening data (PubChem BioAssay)
Shown are actives, neighbours in structure and some others; about 2.3% of the full set was active somewhere.
TRPM1 prom inh: inhibitors of MITF-driven TRPM1 promoter in melanoma cells; SK-MEL-5 TRPM1 promoter luciferase, 24 h; inhibition, % at 12.5 µM; 330,000 compounds, 0.83% hits;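 active = mean inhibition across replicates of 60% or more, whatever share of single replicates reaches that level; inconclusive = some that reach 60%, reason not given; inactive = mean inhibition across replicates below 60%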
697 NFkB inh: inhibitors of the PMA/ionomycin-induced NF-kB reporter in 697 B cells | 697 B-cell NF-kB luciferase reporter, 16 h | inhibition, % at 4 µM | 330,000 compounds, 0.33% hits; in the data active = inhibition above about 35%
Shn3 3UTR inh: reduces Shn3 3'UTR luciferase signal in osteoblasts. AID 588674. inhibition, % at 12.5 µM. 360,000 compounds, 0.52% hits. Clone20 osteoblast Shn3 3'UTR firefly luciferase, 24 h;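 active = mean inhibition of at least 75% with every replicate also reaching 75%; inconclusive = mean inhibition at least 75% but some replicate below; inactive = mean inhibition below 75%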;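 also: 0% = median of neutral control wells and 100% = pilot-screen positive control compound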
Jurkat NFkB inh: inhibitors of the PMA/ionomycin-induced NF-kB reporter in Jurkat cells | PMA/ionomycin-induced NF-kB luciferase reporter, luminescence | inhibition, % at 4 µM | 330,000 compounds, 0.53% hits | AID 435003; in the data active = inhibition above about 50%
Gli-Sufu antag: Gli-Sufu pathway antagonism | inhibition, % at 5 µM | Sufu-KO-LIGHT fibroblasts, Gli luciferase reporter luminescence | 340,000 compounds, 0.74% hits;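 active = inhibition above about 55%, limit read from the data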;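 also: 0% = DMSO-treated cells and 100% = wells with medium but no cells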
LMP1 NFkB inh: Epstein-Barr LMP1 NF-kappaB reporter inhibition. LMP1-induced NF-kappaB luciferase reporter cells, luminescence. inhibition, % at 12.5 µM. 350,000 compounds, 0.69% hits; in the data active = inhibition above about 41%; inconclusive = no clear call, values can overlap the other calls;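 also: 0% = neutral control wells and 100% = reference inhibitor control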
Active calls of the source: *; u = inconclusive; x = no result given.

SMILES	TRPM1 prom inh	697 NFkB inh	Shn3 3UTR inh	Jurkat NFkB inh	Gli-Sufu antag	LMP1 NFkB inh
C=CC[C@H](CC(=O)N(CCO)Cc1ccccc1)C(=O)NC[C@H](OC(=O)[C@@H](CC=C)Cc1ccc(F)cc1)c1ccccc1	17	9	89*	13	5	4
O=[N+]([O-])c1ccc(NC(c2ccccc2)c2ccc3cccnc3c2O)cc1 (configuration not stated)	74*	x	91*	x	70*	57*
COc1ccc(-c2c[n+]3c4n2CCCCC4=C(c2ccc(Br)cc2)C3)cc1	76*	x	24	x	15	4
O=C1c2cccc(NCCCNCCO)c2C(=O)c2cccc(NCCCNCCO)c21	86*	x	-49	x	-27	25
CCCCCCCCSC1=CC(=O)C(OC)=C(OC)C1=O	x	x	95*	x	x	-3
N#CC(C#N)=C1C=CC=CN1/C(=C\c1ccco1)C(=O)c1ccc(-c2ccccc2)cc1	73*	x	16	x	14	-32
CCOC(=O)Cn1c(=NC(=O)c2ccc([N+](=O)[O-])s2)sc2ccccc21	73*	-11	15	11	24	12
CCN(CC)/C(=N/O)NC(=O)NS(=O)(=O)c1ccc(C)cc1	-1	10	7	-4	2	-11
Cc1cc(=O)n(Cc2ccccc2)c(O)c1C#N	14	-36	10	-8	16	-5
CCNc1ccc(Br)cc(C(=O)/C=C/c2ccc(Cl)cc2Cl)c1=O	27	-3	-11	-12	9	49*
COc1cccc(NC(=O)NC2CCCCCCC2)c1	-88	-93	-66	-71	-72	-16
COc1cc(CCNC2=CC(=O)c3ncccc3C2=O)ccc1O	113*	x	21	x	18	0
Cc1ccc(S(=O)(=O)N2CCN(c3cnn(-c4ccccc4)c(=O)c3Cl)CC2)cc1	-13	-39	1	30	-8	14
COc1ccccc1C(CCNCc1ccc(N(C)C)cc1)c1ccc(OC(C)C)cc1 (configuration not stated)	77*	-13	93*	22	-29	-24
CC(C)C(Cl)=NOC(=O)Nc1ccc(S(N)(=O)=O)cc1	16	x	95*	x	17	1
CC(C)C(NC(=O)c1ccco1)C(=O)OCC(=O)NCCc1ccccc1 (configuration not stated)	x	18	-21	13	0	0
CCCCCOc1ccc(NS(C)(=O)=O)cc1	-28	-35	-25	-19	-20	78*
Clc1ccc(-c2c[n+]3c(n2-c2ccccc2)SCC3)cc1	4	-24	14	15	32	-1
C[C@@H]1CN([C@H](C)CO)S(=O)(=O)c2ccc(Br)cc2O[C@@H]1CN(C)Cc1ccc(C(=O)O)cc1	x	x	4	x	x	-7
COc1ccccc1-c1cc2nc(C)c(CCC(=O)NCc3ccco3)c(C)n2n1	15	33	10	9	12	-1
O=C(C1CCC(CNS(=O)(=O)c2cccs2)CC1)N1CCN(c2ccc(Cl)cc2)CC1 (configuration not stated)	69*	15	88*	48	43	33
Cc1c(C#N)c(NC(=O)CCl)n(Cc2cccs2)c1C	77*	28	97*	14	28	-30
CCOc1cccc(CN2CCC(n3nccc3NC(=O)C3CCCC3)CC2)c1	12	11	-1	11	22	3
C#CCOCCOCCOCCNc1nc(N2CCN(C(=O)CCCCCCCCCCNC(=O)Cn3cc(CCCCCN)nn3)CC2)nc(N2CCN(C(=O)CCCCCCCCCCNC(=O)[C@H]([C@@H](C)CC)n3cc(CCCCN=C(N)N)nn3)CC2)n1	75*	-16	27	2	-22	-7
COc1cc(/C=C(\C#N)c2ccccn2)ccc1OCc1ccccc1Cl	-10	x	10	x	-2	70*
SMILES	TRPM1 prom inh	697 NFkB inh	Shn3 3UTR inh	Jurkat NFkB inh	Gli-Sufu antag	LMP1 NFkB inh
O=C(CSc1nnnn1-c1ccccc1)c1ccco1	-28	-11	-40	-3	-23	-2
Cn1nnnc1Sc1ncnc2scc(-c3ccc(C(F)(F)F)cc3)c12	82*	-80	66	25	-4	-4
COc1cccc(CN(C)C(=O)CSC(C)C(=O)Nc2cc(C)on2)c1OC (configuration not stated)	3	11	3	5	-1	1
COc1cc(CC(=O)N(c2ccccc2)c2nc(C)cs2)cc(OC)c1OC	12	10	3	6	-3	52*
CCOC(=O)c1ccc(NC(=O)c2nc[nH]c2C(=O)NC)cc1	-18	8	-16	-14	-1	3
Cc1c(CC(=O)NCCCC(=O)O)c(=O)oc2cc3oc4c(c3cc12)CCCC4	-1	-13	-1	-7	-2	-4
COC(=O)c1c(N)sc(C(=O)NCCc2ccccc2)c1C	63*	-103	31	-18	-29	67*
O=[N+]([O-])c1cc(S(=O)(=O)NCCN2CCOCC2)ccc1Sc1nnnn1-c1ccccc1	79*	-17	8	18	15	-11
Cn1c(=O)c2[nH]c(CCC3CCCC3)nc2n(C)c1=O	-2	x	-3	x	8	-4
Cc1ccc(C)c(NC(=O)COC(=O)c2ccc3ccccc3n2)c1	4	9	9	-14	-7	-2
O=C(NNC(=O)C(c1ccccc1)c1ccccc1)c1ccccn1	50	13	93*	14	24	26
CN(C)c1ccc(NC(=S)c2ccccn2)cc1	79*	x	62	x	51	73*
O=C(Nc1ccccc1)Nc1nnc(/C=C/c2ccccc2Cl)s1	-11	-27	-14	14	-4	-2
Cc1ccc(NC(=S)N(CCCN2CCCC2)Cc2cccn2Cc2ccc(Cl)cc2)cc1C	23	-3	-9	-26	-10	7
O=C(NC1CCCCC1)C(c1cccnc1)N(C(=O)CCl)c1cccc(Cl)c1 (configuration not stated)	83*	-145	-7	-29	0	19
CC(=O)Nc1ccc(S(=O)(=O)N(C)CC(=O)OCCOc2cccc(C)c2)cc1	0	-18	0	9	2	3
CCc1ccccc1Nc1ncnc2ccccc12	1	3	18	5	x	9
Cc1cccc(C(=O)N[C@H](C(=O)Nc2ccc3c(c2)OCO3)C(C)C)c1	-2	9	-2	1	1	-2
Oc1cccc(C(Nc2nccs2)c2ccc3cccnc3c2O)c1 (configuration not stated)	48	-49	91*	49	23	51*
Cc1cc(C(=O)COC(=O)c2ccccc2O)c(C)n1Cc1cccs1	90*	1	91*	27	81*	87*
CCN1CCN(CCCNC(=O)c2ccc3c(c2)NC(=O)/C(=C\c2cccc(C)c2)S3)CC1	102*	1	9	21	23	-2
